# Many of the other results were omitted from the sample, so hits are more common in it than they were.
# FBPA Giardia inh: Giardia lamblia aldolase inhibition; A8B2U2; 0.71% of 290,000 active; AID 2451; purified Giardia FBPA; Potency, µM (top dose mostly 59.6 µM), for the others: at the top dose activity, negative = inhibition, usual class: inhibitors; further: potency means the concentration at half of the fitted maximal effect; on the % scale 0 is the no-effect control and ±100 the full control effect; nearly all actives have a fitted effect of over 55% in size
# Target sequence (A8B2U2 whole entry, looked up): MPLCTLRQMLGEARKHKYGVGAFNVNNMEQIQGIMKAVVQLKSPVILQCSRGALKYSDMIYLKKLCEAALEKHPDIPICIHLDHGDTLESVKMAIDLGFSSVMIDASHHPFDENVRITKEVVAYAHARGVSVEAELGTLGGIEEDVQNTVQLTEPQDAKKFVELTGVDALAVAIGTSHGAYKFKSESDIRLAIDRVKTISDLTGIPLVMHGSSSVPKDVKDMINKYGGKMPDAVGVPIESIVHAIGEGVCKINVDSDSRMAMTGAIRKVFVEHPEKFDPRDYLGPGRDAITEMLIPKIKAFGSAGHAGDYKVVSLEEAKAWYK
#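 40 nM FBPA preincubated 10 min at RT with compound (up to 57.5 uM final), then substrate plus GAPDH/TPI/NAD/arsenate coupling and diaphorase/resazurin added. Fluorescence read after 20 min at RT, 525/598 nm.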
# Shiga inhibitor: blocks Shiga toxin action in Vero cells. 9.2% of 290,000 active. AID 2315. Vero cells, Shiga toxin protein synthesis inhibition reporter. inhibition, % at 38.7 µM; in the data active means inhibition mostly above about 28%, no sharp cut-off; inactive means mostly below about 43%; further: 0% is about no effect
# Sm TGR inh: blocks Schistosoma mansoni thioredoxin glutathione reductase. Q962Y6. purified TGR, DTNB reduction, TNB absorbance 405 nm. Potency, µM (top dose mostly 114 µM), inactives show at the highest dose activity change, negative = inhibition, usual class: inhibitors. 3% of 360,000 active; further: potency means the concentration at half of the fitted maximal effect; on the % scale 0 is the no-effect control and ±100 the full control effect; nearly all actives have a fitted effect of over 60% in size
#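 TGR 20 nM + NADPH 100 uM (dispensed conc.), cpd preinc 15 min RT; start with NADPH (500 uM addition) then DTNB (15 mM addition). Kinetic TNB absorbance, 405 nm filter. Four-parameter Hill fit across titration.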
# LmPK inh: LmPK (Leishmania mexicana) enzyme inhibition | Q27686 | purified LmPK, Kinase-Glo ATP luminescence, 1 h | Potency, µM (highest dose often 57.5 µM), for the others: at the highest dose activity change, negative = inhibition, most hits filed as inhibitors | 0.37% of 290,000 active; further: potency means the concentration at half of the fitted maximal effect; on the % scale 0 is the no-effect control and ±100 the full control effect
#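 ATP generated from ADP (0.1 mM) and PEP (0.5 mM) by 0.1 nM LmPK over 1 h at room temperature (pH 7.2 imidazole buffer) was detected by coupled luciferase luminescence. Values were normalized to uninhibited and no-enzyme wells.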
# TbPYK inhibitor: inhibitors of Trypanosoma brucei pyruvate kinase; Q57TT1; TbPYK enzyme, Kinase-Glo Plus ATP luminescence, 45 min; Potency, µM (doses to about 76.8 µM), without a hit: at the top dose activity, negative = inhibition, most hits filed as inhibitors; 0.12% of 410,000 active; further: potency means the concentration at half of the fitted maximal effect; on the % scale 0 is the no-effect control and ±100 the full control effect; nearly all actives have a fitted effect of over 50% in size
#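 Activity of T. brucei pyruvate kinase was followed by Kinase-Glo Plus luminescence after the enzyme reacted 45 min at room temperature with 130 uM ADP (final) and substrate. Test compounds were added before ADP at multiple concentrations.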
# CHX counter: counter-screen hit for Shiga toxin inhibitors, cycloheximide | cell reporter, cycloheximide protein synthesis inhibition counterscreen | AID 2314 | max response, % | 12% of 300,000 active; in the data active means max response mostly above about 13%, no sharp cut-off; inactive means mostly below about 14%; further: read at 38.3 µM for the half of the compounds with a filed dose; 0% is about no effect
# * marks the source's active call; other numbers are inactive results; ? = inconclusive; / = no result given; [ ] = dose if it differs, or a comment. Unless noted, the call rests on the fitted dose curve; in most records, active means well fitted curve in the direction sought with a large enough effect; inconclusive means small, poorly fitted or top-dose-only effect, or another doubt; inactive means no such curve, though single readings can be large; an effect the other way counts as inactive or inconclusive.
SMILES,FBPA Giardia inh,Shiga inhibitor,Sm TGR inh,LmPK inh,TbPYK inhibitor,CHX counter
CCCCSc1nc2c(cc1C#N)CCC2,0%,25,0%,11%,?,12*
O=C(NN1CCCC1)NS(=O)(=O)c1ccc(Cl)cc1,/,/,/,/,-7%,/
Cc1ccc(-c2nc3scc(CCNS(=O)(=O)c4ccc(Oc5ccccc5)cc4)n3n2)cc1,/,-14,-2%,/,0%,-8
S=C(Nc1ccc(Br)cc1)NC1CCCCC1,0%,67*,-2%,4%,0%,51*
O=C(COC(=O)c1cccc(-n2cnnn2)c1)c1ccccc1,/,31*,19%,-11%,-12%,20*
O=[N+]([O-])c1ccc(Sc2nnnn2-c2ccccc2)nc1,0%,17,14µM*,5%,-3%,12
COc1cccc(/C=N/Nc2ccc(S(=O)(=O)O)cc2)c1O,2%,7,-6%,-28%,3%,1
O=C(CSc1nnc(Nc2ccccc2)s1)Nc1cccc(S(=O)(=O)N2CCCCC2)c1,5%,58*,-3%,0%,-12%,49*
O=C(Nc1ccccc1)c1ccc(CSc2ncccn2)cc1,-1%,107*,10%,-22%,-6%,97*
COc1ccc(/C=C2\Sc3ccc(C(=O)NCC4CCCO4)cc3N(C)C2=O)cc1 (configuration not stated),16%,11,-4%,9%,-22%,12*
O=C(CSc1nc2ccccc2c2c1CCCC2)N1CCOCC1,2%,-4,6%,-5%,2%,-8
O=C1C(C=NCc2cccnc2)=C(O)c2ccccc21,-6%,101*,-9%,-25%,-10%,72*
CC1(C)CC(=O)C2=C(C1)C(c1cn(-c3ccccc3)nc1-c1ccccc1)C(C#N)=C(N)O2 (configuration not stated),1%,2,-8%,-1%,0%,23*
CC(C)[C@@H](OCc1ccccc1)[C@H](C)/C=N\OC[C@@H](O)[C@@H]1O[C@@H]2OC(C)(C)O[C@@H]2[C@H]1O,0%[12.9 µM],/,/,/,/,/
Cc1cc(NC(=O)C2CCN(C(=O)c3ccco3)CC2)ccc1Br,/,/,-22%,/,1%,/
O=C(c1cnccn1)N1CCC[C@@]2(CCN(c3ccncc3)C2)C1,-15%,/,/,/,5%,/
O=C1OC(c2cccs2)=N/C1=C/c1ccc(-c2cccc(C(=O)O)c2)o1,-21%,27,22µM*,1%,-14%,26*
Cc1cc(NC(=O)c2ccco2)ncc1NC(=O)Cc1ccccc1,0%,70,-2%,-8%,3%,19*
O=C(Nc1cccc(NC(=O)c2sc3ccccc3c2Cl)c1)c1ccco1,-5%,69*,-13%,4%,-9%,40*
CN1C(C(=O)c2ccccc2)=C(OC(=O)c2ccc(Br)cc2)c2ccccc2S1(=O)=O,/,/,-5%,/,2%,/
Cn1cc(SCC(=O)N2CCN(c3ccccc3)CC2)c2ccccc21,-6%,-5,5%,10%,?,-9
CCc1ccc(S(=O)(=O)/N=C2\C=C(Nc3ccc(C(=O)O)cc3)C(=O)c3ccccc32)cc1,0.45µM*,-14,-9%,-7%,-12%,-4
CC(=O)O[C@H]1C[C@H]2CC[C@@H]3[C@@H](CC[C@]4(C)[C@H](OC(C)=O)[C@H]([N+]5(C)CCCCC5)C[C@@H]34)[C@]2(C)C[C@H]1[N+]1(C)CCCCC1,0%[21.7 µM],/,/,/,/,/
O=C1OC(c2ccccc2)/C(=C(/O)c2ccc(Cl)cc2)C1=O (configuration not stated),?,12,-4%,3%,4%,13
COC(=O)c1ccc(COc2ccccc2OC)o1,10%,23,-11%,-2%,0%,12
SMILES,FBPA Giardia inh,Shiga inhibitor,Sm TGR inh,LmPK inh,TbPYK inhibitor,CHX counter
COc1ccc(-c2nsc3c(N4CCCC4)ncnc23)cc1,5%,118*,-12%,-19%,0%,49*
Cc1c(C(=O)NCc2ccccc2C(F)(F)F)sc(=O)n1Cc1ccc(S(=O)(=O)N(C)C)cc1,/,/,/,/,-7%,/
CCOC(=O)C1CCN(/C=C2/C(=O)NC(=S)N(c3cccc(OC)c3)C2=O)CC1,0%,-6,25%,-2%,-10%,-3
O=C(Nc1ccc(N2CCCC2)cc1)c1ccc(Cl)cc1Cl,4%,47*,6%,-1%,-6%,47*
COc1cc(/C=N/NC(=O)C(=O)N2CCCCCC2)ccc1O,/,-17,-12%,-8%,1%,1
Cc1ccc(C(=O)Nc2cnc3ccccn3c2=O)cc1,-2%,103*,0%,-15%,1%,41*
Nc1ccccc1SCC(=O)Nc1ccc2c(c1)OCO2,/,73*,3%,-9%,-5%,23*
COc1ccc(OC(=O)c2cccc([N+](=O)[O-])c2)c(C(=O)/C=C/c2cccs2)c1,-5%,17,0%,2%,4%,19*
CCCCOc1ccc(C2CC(=O)NC2=O)cc1 (configuration not stated),-5%,67*,2%,-1%,5%,36*
CCOC(=O)C1=C(N)OC(C)=C(C#N)C1c1ccco1 (configuration not stated),0%,-2,-23%,-3%,-6%,-5
CC(=O)Nc1ccc(NCc2cccs2)cc1,-9%,28,17%,1%,-1%,12
Nc1nc(CSc2ncccn2)nc(Nc2ccccc2)n1,5%,139*,-15%,2%,2%,62*
COc1ccccc1NNC(=O)c1cc(C(C)(C)C)nn1Cc1ccccc1,-1%,61*,-16%,6%,-2%,30*
CCCCNC(=O)Cn1nc(N2CCN(c3ccccc3OC)CC2)ccc1=O,/,/,0%,/,0%,/
COc1cccc(NC(=O)Cn2cc(C(=O)c3ccco3)c3ccccc32)c1,/,/,-1%,/,-9%,/
COc1ccc(NC(=O)COC(=O)c2ccc([N+](=O)[O-])o2)cc1Cl,?,11,25µM*,10%,4%,9
Nc1c(C(=O)Nc2cccc(F)c2)sc2nc(-c3cccs3)ccc12,/,/,8%,/,-2%,/
COCCn1nnnc1C(c1cccs1)N1CCN(c2nc3ccccc3s2)CC1 (configuration not stated),0%,-6,11%,5%,2%,-1
CCN1CCN(C(C(=O)NC2CCCCC2)c2ccnc3ccccc23)CC1 (configuration not stated),/,/,/,/,0%,/
O=C(CCc1ccc(CCC(=O)c2cccs2)s1)c1cccs1,0%,53*,?,-2%,-1%,22*
COC(=O)c1c(C)oc(C)c1S(=O)(=O)Nc1ccccc1,-5%,1,-5%,6%,-1%,-2
CN(C)C(=O)c1ccc(-c2nnc(OCc3nc4ccccc4n3C)c3ccccc23)cc1,/,/,/,/,4%,/
